Compounds with a hit are over-represented: about 3.9% of the library has one in this group of screens.
PLC-gamma1 inh – inhibitors of human phospholipase C gamma1. P19174. purified PLC-gamma1, fluorogenic substrate, fluorescence. inhibition, % at 12.2 µM. actives 0.84% (n = 370,000). AID 720700; in the data active = inhibition above about 9.5%
PLC-beta3 inh – blocks human PLC-beta3 enzyme activity | Q01970 | Purified PLC-beta3, fluorogenic substrate, fluorescence | inhibition, % at 12.2 µM | actives 0.18% (n = 370,000); in the data active = inhibition above about 11%;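 also: 0% = median of compound wells on plate and 100% = full blocker control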
sPLA2-III inh – Blocks human group III sPLA2 activity; inhibition, % at 12.2 µM; QFRET BODIPY PC-A2 liposome hydrolysis, fluorescence; actives 0.56% (n = 370,000); AID 743126;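 active = inhibition above mean plus 3 SD of compounds lying within the high and low control bounds, cut at about 19% in these data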;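 also: 0% = median of test compound wells and 100% = no enzyme DMSO wells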
Yeast superoxide – caloric restriction mimetics inhibiting age-related superoxide in yeast | S. cerevisiae aged cells, superoxide DHE fluorescence; stronger effect = lower value | superoxide response (% of plate mean), % at 10 µM | actives 0.18% (n = 330,000) | AID 2690;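 active = superoxide response under a set limit, about three screen SD below normal, cut at about 65% in these data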;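 also: yeast aged for seven days with compound at 30 °C before DHE staining; 100% = average MFI of all compound-treated wells on the plate with controls excluded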
AHR activator – activates the human aryl hydrocarbon receptor; activation, % at 5 µM; AHR-responsive luciferase reporter cells, luminescence; actives 2.5% (n = 320,000); P35869; AID 2796; in the data active = activation above about 47%;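 also: 0% = vehicle wells and 100% = reference agonist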
HIF act – HIF pathway transcriptional activation. actives 0.32% (n = 300,000). activation, % at 7.5 µM (by protocol). U2OS HRE-luciferase reporter, luminescence; normalized: DMSO 0%, desferrioxamine 100%. AID 1910;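 active = mean activation of at least 10% of the iron chelator positive control signal, with at least half of replicates also reaching 10%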
An asterisk follows results filed as active; i = inactive; . = no result shown.

SMILES | PLC-gamma1 inh | PLC-beta3 inh | sPLA2-III inh | Yeast superoxide | AHR activator | HIF act
O=C(Nc1ccccc1)Oc1ccccc1N1CCOCC1 | 3 | -5 | -1 | 77 | -1 | 0
Cn1c(CNc2ccc(O)cc2)nc2ccccc21 | -48 | -69 | -12 | 78 | 15 | 1
CCc1ccc(-n2ncc(Cl)c(Oc3ccc(OC)cc3)c2=O)cc1 | -8 | -6 | -6 | . | . | .
COc1ccc(CCNC(=O)c2cc(-c3ccccc3)c(N3CCOCC3)s2)c(OC)c1OC | -10 | -12 | -5 | 178 | 3 | 0
CSc1ccc(C2C(C(=O)c3ccco3)=C(O)C(=O)N2c2nnc(SC)s2)cc1 (configuration not stated) | -181 | -307 | -97 | 98 | 8 | .
CCCC(=O)c1ccc(N2CCN(C(=O)c3ccc(Br)cc3)CC2)c(F)c1 | 3 | 3 | 4 | 84 | 7 | 0
NNc1nc(-c2ccccc2)cc(-c2ccc(Br)cc2)n1 | -11 | -16 | -1 | 104 | 69* | -1
COC(=O)C1CN(C(=O)c2cccc(OC(F)F)c2)c2ccccc2O1 (configuration not stated) | 0 | -6 | 4 | 104 | 49* | 1
O=C(Nc1ncc2c(n1)-c1ccccc1CC2)c1ccc(F)cc1 | -3 | -3 | 3 | 88 | 65* | 0
Cc1c(Cl)ccc2sc(NC(=O)c3ccco3)nc12 | -23 | -28 | -31 | 113 | 25 | 5
Cc1cc(C)c(C#N)c(Nc2ccc(F)cc2)n1 | -10 | -17 | 2 | 104 | 74* | 0
C/C(=N\Nc1ccccn1)c1ccc(C(C)C)cc1 | 1 | 3 | 1 | 81 | -1 | 6
CNC(=O)c1sc(-c2ccccn2)nc1C | 0 | 2 | 1 | 106 | -2 | -1
CCOC(=O)[C@]12CCCC=C1N(Cc1ccc(OC)cc1)C(=O)[C@@H]2CC(=O)NCCCCc1ccccc1 | 2 | 1 | -14 | . | . | .
NC(=S)N/N=C/c1ccc2cccc(OCc3ccccc3)c2n1 | i | i | 10 | 91 | 17 | 3
COCc1cc(N2CCNC[C@@H]2C)ccc1N1CCN(Cc2ccccc2)[C@H](C)C1 | -1 | -3 | 1 | . | . | .
CCC[n+]1c2ccccc2cc2ccccc21 | -95 | -137 | 29* | 139 | 21 | 2
Cc1ccc(NC(=O)CCC(=O)NNC(=O)COc2ccccc2)cc1C | 0 | -2 | -3 | 98 | 68* | -2
CCOC(=O)C(=CNc1ccc(NC2=NCC(C)S2)cc1)C(=O)OCC (configuration not stated) | -97 | -119 | -7 | 97 | -1 | 17*
CS(=O)(=O)N(CC(=O)Nc1cccc(F)c1)c1cccc([N+](=O)[O-])c1 | -2 | -1 | -6 | 108 | 4 | 0
COc1cccc(-c2nn(C)c3sc(C(=O)N4CCOCC4)cc23)c1 | -18 | -22 | 4 | 94 | 58* | 0
NCCCn1c(C(=O)c2cc(Cl)c(N)c(Cl)c2)c2ccccc2[n+]1[O-] | -23 | -39 | 10 | 87 | 72* | 3
O=C(NCCCn1ccnc1)Nc1ccc2c(c1)OCO2 | 0 | -2 | -4 | 91 | 50* | 1
Cc1nc(NCCc2ccccc2)c2oc3ccccc3c2n1 | 5 | -1 | -1 | 75 | 64* | 0
N#Cc1cc(-c2ccccc2)nn1-c1ccccc1 | 2 | 4 | 2 | 112 | 68* | 2
SMILES | PLC-gamma1 inh | PLC-beta3 inh | sPLA2-III inh | Yeast superoxide | AHR activator | HIF act
O=C(Cn1cnc2ccccc2c1=O)Nc1ccc(S(=O)(=O)N2CCCC2)cc1 | 1 | 3 | 0 | 98 | 2 | 0
CS(=O)(=O)c1ccc(Cl)c(NC(=O)COC(=O)CCCN2C(=O)c3cccc4cccc(c34)C2=O)c1 | -1 | -8 | 2 | 103 | -2 | 0
CCCCN(C)C(=O)c1sc(=O)n(Cc2c(C)cccc2C)c1C | 1 | 5 | 10 | . | . | .
CCc1cc(=S)n2c([nH]c3ccccc32)c1C#N | . | . | . | 123 | 22 | 3
Brc1cc2[nH]cnc2c2ccccc12 | -4 | -11 | -23 | 103 | 63* | 0
N/C(=N\C(=S)Nc1ccccc1)c1ccccc1 | 3 | -2 | 2 | 105 | 6 | 2
CSc1cccc(NC(=O)CNC(=O)C2CCCCC2)c1 | -4 | -4 | -5 | 110 | 3 | -1
COc1ccccc1NC(=S)N(Cc1ccco1)Cc1cc2cc(C)ccc2[nH]c1=O | 2 | -1 | 11 | 81 | 71* | 0
CCN(CC)C(=N)/C(C#N)=N/Nc1ccc(C)cc1 | 3 | 3 | 16 | 111 | 75* | 3
CCOC(=O)[C@@]12CCC3=C1N(CCC3)C(=O)[C@H](CC(=O)N1CCOCC1)C2 | -1 | -4 | 7 | . | . | .
COc1ccccc1C(=O)N/N=C(\C)c1cccnc1 | 1 | -4 | -2 | 116 | 59* | 0
O=C(Cc1cccs1)N=Nc1c(O)[nH]c2ccccc12 | 1 | -3 | -43 | 121 | 8 | 1
COc1ccc([N+](=O)[O-])cc1N(CC(=O)N1CCN(Cc2ccccc2)CC1)S(C)(=O)=O | 1 | -7 | 11 | 96 | -2 | 2
CC(=O)c1c(C)nc(-c2ccccc2)nc1N | 2 | 1 | 0 | 85 | 77* | 1
COc1ccc(Cl)c(OC)c1C(=O)NC(=O)Nc1c(F)cc(F)cc1F | 0 | -1 | -1 | 98 | 0 | 19*
Cc1ccc(Nc2ncnc3ccccc23)cc1 | -17 | -14 | -2 | 77 | 65* | 3
COCCn1c(SCC(=O)N2CC(C)OC(C)C2)nc2c([nH]c3ccccc32)c1=O (configuration not stated) | 1 | -10 | 1 | 103 | 30 | 0
Oc1c(Cl)cc(Cl)cc1C=Nc1cc(C(F)(F)F)ccc1N1CCc2ccccc2C1 | -20 | -34 | -7 | 102 | 68* | 3
COC(=O)[C@]12C[C@H](CC(=O)NCc3ccc(C)o3)C(=O)N(Cc3ccco3)C1=C[C@H](C1CCCC1)O[C@@H]2C | 2 | 0 | -7 | . | . | .
CCN1CCCC1CNC(=O)c1cc2cc(F)ccc2[nH]1 (configuration not stated) | -4 | -15 | -3 | 116 | 67* | -2
COc1ccc(-c2cc(C(=O)NN=Cc3ccccc3[N+](=O)[O-])[nH]n2)cc1 | -2 | 1 | 5 | . | . | .
O[C@H](COc1cccc(F)c1)CN1CCC(C(O)(c2ccccc2)c2ccccc2)CC1 | 1 | 1 | -20 | . | . | .
CC(C)CCNC(=O)C1CCCN(C(=O)c2ccc3c(c2)NC(=O)CS3)C1 (configuration not stated) | 4 | -1 | 6 | . | . | .
O=C(/C=C/c1ccccc1F)c1cccc([N+](=O)[O-])c1 | 0 | -3 | 3 | 114 | 58* | 0
